PubChem BioAssay
Several values for one entry are separate records, joined by “and”; a condition that tells them apart may be missing. Equal entries are not always repeated. Activity calls are given as the source filed them. Rule as the data show it, unless noted: active = parasite load remaining mostly below about 12% (no sharp cut-off); inactive = mostly above about 10%.

Experiments:
[1] = P. berghei load reduction in hepatocytes – cell-based, HepG2, luciferase luminescence, HepG2 viability, primary screen (AID 624349);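 also: 100% = mean of DMSO negative control wells on the same plate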; conditions: P. berghei liver stage in HepG2, luciferase luminescence, concentration not given here; parasite load remaining: stronger effect = lower value; viability: measured here: HepG2 viability without parasites
[2] = Wnt pathway potentiators raising nuclear beta-catenin – imaging, WNT3A-conditioned medium, mouse C2C12, NPC library, primary screen (AID 1117326; in the data active = nuclear beta-catenin stimulation mostly above about 4.2%, no sharp cut-off; inactive = mostly below about 10%; also: reference of the scale not given here); conditions: stronger effect = higher value
[3] = stimulators of insulin release from INS-1E, primary screen, cell-based, 5 mM glucose, NPC library (AID 1117329;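 active = compound raises insulin release from rat beta cells at 5 mM glucose, no numeric limit stated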; also: reference of the scale not given here); conditions: rat INS-1E insulin secretion, at 10 µM, stronger effect = higher value
[4] = growth inhibition of GSK3B-pretreated HCT116 cells – cell-based, CellTiter-Glo, 0.2 to 20 µM (AID 1117336;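 active = compounds lowering colon cancer cell viability after pretreatment blocking the GSK3B kinase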); conditions: HCT116 viability after GSK3B inhibitor, at 20 µM, stronger effect = higher value
[5] = inhibition of endothelial tube formation, primary screen, imaging, VEGF stimulated, CD31 staining, tube area, NPC library (AID 1117340;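 active = compound that reduces growth-factor-driven endothelial tube area in a mixed cell culture, no cutoff stated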); conditions: VEGF-stimulated ADSC/ECFC co-culture, at 10 µM, stronger effect = higher value
[6] = GLP1 release stimulators, primary, NCI-H716, NPC library (AID 1117341;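 active = compound raises GLP1 secretion from the human gut endocrine cells, with no numeric limit stated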; also: reference of the scale not given here); conditions: NCI-H716 cells, at 10 µM, stronger effect = higher value
[7] = HCT116 colon cancer cell growth inhibition, primary screen, CellTiter-Glo luminescence, NPC library (AID 1117342;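 active = compounds that lower survival of HCT116 colon cancer cells in the luminescence readout, no numeric limit stated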); conditions: at 20 µM (top of the series)
[8] = reduced SW480 viability measured with CellTiter-Glo, NPC library, primary (AID 1117343;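 active = compounds that lower viability of the colon cancer cells in the luminescence readout, with no numeric limit stated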); conditions: CellTiter-Glo luminescence; at 20 µM (top of the series)
[9] = NPC library primary testing for decreased DLD-1 cell viability via CellTiter-Glo (AID 1117346;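 active = compounds that lower survival of DLD-1 colon cancer cells in the luminescence readout, no cutoff given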); conditions: DLD-1 viability, CellTiter-Glo luminescence; at 20 µM (top of the series)
[10] = molecular target: 6-phosphogluconate dehydrogenase, decarboxylating (Homo sapiens) (UniProt P52209); experiment: inhibition of human phosphogluconate dehydrogenase – biochemical, recombinant enzyme, NADPH absorbance, primary screen (AID 1159550;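 active = at least 20% inhibition of 6-phosphogluconate dehydrogenase activity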); conditions: recombinant 6PGD, NADPH absorbance 341 nm; at 10 µM; stronger effect = higher value
Sequence of 6-phosphogluconate dehydrogenase, decarboxylating (Homo sapiens) (P52209 whole entry, looked up): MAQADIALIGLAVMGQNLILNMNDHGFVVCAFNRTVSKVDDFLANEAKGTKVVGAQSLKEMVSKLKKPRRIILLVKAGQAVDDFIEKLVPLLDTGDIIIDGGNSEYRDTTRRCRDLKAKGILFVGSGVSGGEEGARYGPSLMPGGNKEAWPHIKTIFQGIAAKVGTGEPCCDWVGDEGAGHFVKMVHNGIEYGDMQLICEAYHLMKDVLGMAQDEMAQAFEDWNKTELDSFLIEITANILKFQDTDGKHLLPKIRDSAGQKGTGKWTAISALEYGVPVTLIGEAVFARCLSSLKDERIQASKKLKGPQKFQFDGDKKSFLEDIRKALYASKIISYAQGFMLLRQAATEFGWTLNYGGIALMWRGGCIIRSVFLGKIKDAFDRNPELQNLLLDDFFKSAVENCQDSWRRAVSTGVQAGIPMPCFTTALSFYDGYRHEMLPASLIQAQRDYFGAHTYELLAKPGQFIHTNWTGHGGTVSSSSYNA

Compound	parasite load remaining [1]	viability [1]	nuclear beta-catenin stimulation ([2]; at 10 µM)	nuclear beta-catenin stimulation ([2]; stimulation, at 2 µM)	insulin secretion stimulation [3]	viability decrease [4]	tube area decrease [5]	GLP1 secretion stimulation [6]	inhibition of viability [7]	viability decrease (inhibition) [8]	viability decrease (inhibition) [9]	inhibition [10]
OCC(O)CN1CCN(c2ccccc2)CC1 (stereo not drawn)	36.8% (inactive) and 188% (inactive) and 98.1% (inactive)	50.7% and 71.2% and 93.7%	-1.5% (inactive)	0.8%	0.6% (inactive)	-6.6% (inactive)	-0.2% (inactive)	-1.1% (inactive)	4.03% (inactive)	29% (inactive)	-12.9% (inactive)	8.41% (inactive)
Nc1ccc(C(=O)NCC(=O)O)cc1	103% (inactive) and 157% (inactive) and 40.5% (inactive)	101% and 82% and 89.7%	0.5% (inactive)	1.4%	-1.1% (inactive)	-2.9% (inactive)	-2.1% (inactive)	2.6% (inactive)	-15.3% (inactive)	36.1% (inactive)	4.3% (inactive)	-8.81% (inactive)
CC[C@]12CCCN3CCc4c(n(c5ccccc45)C(=O)C1)[C@@H]32	191% (inactive) and 75.4% (inactive)	102% and 73.8%	35.1% (inactive)	6.2%	0.1% (inactive)	-29% (inactive)	100% (active)	7.7% (inactive)	35.7% (inactive)	60% (active)	66.2% (active)	-5.24% (inactive)
Nc1ccc(C(=O)Oc2ccccc2)c(O)c1	67.6% (inactive)	172%	0.2% (inactive)	2.9%	0.9% (inactive)	-26.7% (inactive)	4.5% (inactive)	0.7% (inactive)	3% (inactive)	-17.2% (inactive)	17.2% (inactive)	-7.23% (inactive)
CCn1cc(C(=O)O)c(=O)c2cnc(N3CCNCC3)nc21	87.7% (inactive) and 144% (inactive)	98.7% and 73%	1.9% (inactive)	4.3%	1.5% (inactive)	-23.1% (inactive)	0.7% (inactive)	-1.8% (inactive)	-0.3% (inactive)	-4.5% (inactive)	-15.1% (inactive)	6.84% (inactive)
CC(=O)Oc1cccc(O)c1	139% (inactive) and 53% (inactive)	92.8% and 100%	0.7% (inactive)	2%	2.6% (inactive)	0.4% (inactive)	20.9% (inactive)	1.4% (inactive)	3.03% (inactive)	29.4% (inactive)	-7.4% (inactive)	8.3% (inactive)
CC(=O)Nc1c(I)cc(I)c(C(=O)O)c1I	151% (inactive) and 81.4% (inactive)	82.9% and 215%	-0.1% (inactive)	1.9%	0.6% (inactive)	-43.4% (inactive)	34.2% (inactive)	0.7% (inactive)	4.5% (inactive)	-4.3% (inactive)	0.1% (inactive)	-3.44% (inactive)
COC(=O)Nc1nc2ccc(S(=O)c3ccccc3)cc2[nH]1 (stereo not drawn)	162% (inactive) and 87.1% (inactive) and 49.8% (inactive)	85.8% and 93.1% and 68.5%	57.7% (active)	58.1%	-2.4% (inactive)	93.5% (active)	110% (active)	8% (inactive)	92.2% (active)	96% (active)	88% (active)	17.4% (inactive)
O=C(N[C@H](CO)[C@H](O)c1ccc([N+](=O)[O-])cc1)C(Cl)Cl	29.9% (inactive) and 25.5% (inactive)	46.7% and 63%	-0.9% (inactive)	-0.3%	1.8% (inactive)	-11.1% (inactive)	12.5% (inactive)	-4.2% (inactive)	-1.7% (inactive)	-0.7% (inactive)	-7% (inactive)	15.5% (inactive)
CCn1cc(C(=O)O)c(=O)c2cc(F)c(N3CCNCC3)nc21	165% (inactive) and 68.7% (inactive) and 19.5% (inactive)		-0.6% (inactive)	0.6%	-0.1% (inactive)	5.9% (inactive)	2.1% (inactive)	-2.8% (inactive)	-6.97% (inactive)	-275% (inactive)	-18.4% (inactive)	-18.3% (inactive)
O=C(O)c1cc(=O)c2ccccc2o1	136% (inactive)	95.8%	-0.2% (inactive)	0.2%	-2.1% (inactive)	-1.35% (inactive)	-2.1% (inactive)	3.7% (inactive)	-9.2% (inactive)	6.8% (inactive)	1.75% (inactive)	-2.11% (inactive)
O=C(O)c1ccc(S(=O)(=O)N(Cl)Cl)cc1	101% (inactive) and 53.6% (inactive)	75.7% and 97.7%	0.3% (inactive)	1.7%	1.2% (inactive)	-8.9% (inactive)	-29.4% (inactive)	0% (inactive)	8.13% (inactive)	16.9% (inactive)	-6.9% (inactive)	13.4% (inactive)
